Measured values: PubChem BioAssay (NCATS)
Results filed as inconclusive are left out. A call without a number means that no potency is given here. Calls of active or inactive are those of the source. Unless noted, calls follow the shape of the dose curve; as a rule, active = well fitted curve in the direction sought with a large enough effect; inconclusive = small, poorly fitted or top-dose-only effect, or another doubt; inactive = no such curve, though single readings can be large; an effect the other way counts as inactive or inconclusive.

Legend:
[1] = Nrf2 qHTS screen for inhibitors: Validation (AID 493153; active = well fitted inhibition curve with a large enough effect in the main read-out, with a control signal flat, not every such curve was filed as active); details: Potency: luciferase luminescence; viability change: measured here: cytotoxicity max response
Procedure, shortened: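 Concentration-response test in A549 ARE_Fluc reporter cells (5% FBS OPTI-MEM), compound exposure 18-24 h at 37°C, 5% CO2. Cell viability measured first by CellTiter-Fluor fluorescence; ARE-driven luciferase luminescence then measured as Nrf2 activity.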

[2] = qHTS for Inhibitors of Cell Surface uPA Generation: Validation Assay (AID 493164);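 also: RAW 264.7 macrophage cells exposed to compound for 18 h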
Procedure, shortened: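 Compounds are titrated over seven points (2.45 nM–38.3 uM final) onto pre-plated RAW 264.7 cells and incubated for 18 h. Retained intracellular ATP, measured with ATP-Lite, indicates blocked lethal factor entry.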

[3] = molecular target: Galactokinase (Homo sapiens) (UniProt P51570); test: qHTS Validation Assay for Inhibitors of Human Galactokinase (GALK) (AID 493189)
Sequence of Galactokinase (Homo sapiens) (P51570 whole entry, looked up): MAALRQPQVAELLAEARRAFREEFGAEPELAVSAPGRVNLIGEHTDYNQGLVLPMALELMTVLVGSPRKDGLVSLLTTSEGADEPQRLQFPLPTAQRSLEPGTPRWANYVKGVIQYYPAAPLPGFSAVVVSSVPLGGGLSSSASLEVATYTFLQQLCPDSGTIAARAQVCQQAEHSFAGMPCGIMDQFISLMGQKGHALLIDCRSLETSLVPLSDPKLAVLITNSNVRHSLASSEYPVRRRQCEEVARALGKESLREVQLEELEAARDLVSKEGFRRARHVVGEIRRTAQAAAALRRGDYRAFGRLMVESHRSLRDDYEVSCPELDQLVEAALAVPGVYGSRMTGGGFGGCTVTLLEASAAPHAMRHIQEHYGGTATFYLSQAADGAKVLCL
Procedure, shortened: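 Enzyme activity is inferred from ATP consumption: human GALK phosphorylates galactose (100 uM) using 35 uM ATP for 1 h at room temperature, and luciferase-based Kinase-Glo Plus reports unconsumed ATP.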

[4] = Validation screen for small molecules that induce DNA re-replication in SW480 colon adenocarcinoma cells (AID 504364)
Procedure, shortened: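 Read-out: total Hoechst intensity of nuclei by fluorescence scanning imager; hits raise the fraction of nuclei with elevated DNA content. Cells received compound for 48 hr at 37 C before a 40 min stain.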

[5] = molecular target: Peptidyl-prolyl cis-trans isomerase NIMA-interacting 1 (Homo sapiens) (UniProt Q13526); test: qHTS Validation Assay to Find Inhibitors of Pin1 (AID 504536; active = well fitted inhibition curve with a large enough effect in the polarisation, with a control signal flat, not every such curve was filed as active; the % refers to the polarisation; also: potency is read from the fitted curve at half-maximal effect)
Sequence of Peptidyl-prolyl cis-trans isomerase NIMA-interacting 1 (Homo sapiens) (Q13526 whole entry, looked up): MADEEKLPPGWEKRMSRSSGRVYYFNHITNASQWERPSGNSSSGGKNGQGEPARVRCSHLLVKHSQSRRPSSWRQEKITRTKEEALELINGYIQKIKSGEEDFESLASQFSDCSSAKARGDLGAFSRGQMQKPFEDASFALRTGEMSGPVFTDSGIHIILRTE
Procedure, shortened: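 Fluorescence polarization competition: compounds (titration) displace HiFluor-488-labeled Pin1-1b peptide from Pin1 (0.3 uM final) in pH 7.5 HEPES buffer with DTT, 10 min at room temperature; %Activity normalized to no-enzyme wells, curves fitted.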

[6] = molecular target: Phosphoglycerate kinase, glycosomal (Trypanosoma brucei brucei) (UniProt P07378); test: qHTS Validation Assay to Find Inhibitors of Phosphoglycerate Kinase (AID 504547); also: potency is read from the fitted curve at half-maximal effect
Sequence of Phosphoglycerate kinase, glycosomal (Trypanosoma brucei brucei) (P07378 whole entry, looked up): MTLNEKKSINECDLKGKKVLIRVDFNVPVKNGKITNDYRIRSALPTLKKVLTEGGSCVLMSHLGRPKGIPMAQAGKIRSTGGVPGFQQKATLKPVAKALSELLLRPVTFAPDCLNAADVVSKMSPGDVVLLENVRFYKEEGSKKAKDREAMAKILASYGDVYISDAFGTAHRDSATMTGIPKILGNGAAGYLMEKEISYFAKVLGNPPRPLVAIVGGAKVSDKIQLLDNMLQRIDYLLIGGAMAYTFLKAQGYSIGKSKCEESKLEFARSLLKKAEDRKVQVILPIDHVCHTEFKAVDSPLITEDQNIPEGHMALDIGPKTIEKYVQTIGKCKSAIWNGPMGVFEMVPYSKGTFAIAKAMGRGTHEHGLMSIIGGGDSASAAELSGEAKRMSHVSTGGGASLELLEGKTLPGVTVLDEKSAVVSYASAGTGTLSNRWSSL
Procedure, shortened: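 Compounds are pinned into the substrate/PGK mixture, and GAPDH (100nM final) is added to start the reaction by producing 1,3-BPG. After 60 minutes at room temperature, Kinase-Glo Plus is added and luminescence is measured 10 minutes later.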

[7] = molecular target: phosphoglycerate mutase (Leishmania major) (UniProt Q4Q090); test: qHTS Validation Assay to Find Inhibitors of Phosphoglycerate Mutase (AID 504548); details: Potency: inhibition qHTS; also: series mostly up to about 58 µM
Sequence of phosphoglycerate mutase (Leishmania major) (Q4Q090 1-553): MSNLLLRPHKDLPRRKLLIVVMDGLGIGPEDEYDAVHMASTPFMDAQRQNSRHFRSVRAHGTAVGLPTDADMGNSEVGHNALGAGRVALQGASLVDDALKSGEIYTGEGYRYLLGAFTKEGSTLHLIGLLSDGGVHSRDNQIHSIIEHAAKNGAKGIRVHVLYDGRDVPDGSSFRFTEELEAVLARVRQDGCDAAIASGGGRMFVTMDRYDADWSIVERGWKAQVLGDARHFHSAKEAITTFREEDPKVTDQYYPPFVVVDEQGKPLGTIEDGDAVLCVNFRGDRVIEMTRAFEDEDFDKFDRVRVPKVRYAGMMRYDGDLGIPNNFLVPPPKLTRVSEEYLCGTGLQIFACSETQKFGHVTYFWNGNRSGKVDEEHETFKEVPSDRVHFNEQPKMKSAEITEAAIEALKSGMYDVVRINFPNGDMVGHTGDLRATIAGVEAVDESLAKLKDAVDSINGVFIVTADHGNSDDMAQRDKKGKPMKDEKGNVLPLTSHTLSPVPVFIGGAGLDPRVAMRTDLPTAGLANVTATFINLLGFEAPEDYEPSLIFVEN
Procedure, shortened: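 Lm PGAM at 1.25 nM final with substrate in 100 mM TEA pH 7.6, 5 mM MgCl2, 0.01% Tween-20; 45 min at room temperature. Kinase-GloPlus added, 10 min, end-point luminescence read.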

[8] = molecular target: Ubiquitin carboxyl-terminal hydrolase 1 (Homo sapiens) (UniProt O94782); test: Inhibitors of USP1/UAF1: Pilot qHTS (AID 504865); also: nearly all actives have a fitted effect of over 35% in size; also: potency is read from the fitted curve at half-maximal effect
Sequence of Ubiquitin carboxyl-terminal hydrolase 1 (Homo sapiens) (O94782 whole entry, looked up): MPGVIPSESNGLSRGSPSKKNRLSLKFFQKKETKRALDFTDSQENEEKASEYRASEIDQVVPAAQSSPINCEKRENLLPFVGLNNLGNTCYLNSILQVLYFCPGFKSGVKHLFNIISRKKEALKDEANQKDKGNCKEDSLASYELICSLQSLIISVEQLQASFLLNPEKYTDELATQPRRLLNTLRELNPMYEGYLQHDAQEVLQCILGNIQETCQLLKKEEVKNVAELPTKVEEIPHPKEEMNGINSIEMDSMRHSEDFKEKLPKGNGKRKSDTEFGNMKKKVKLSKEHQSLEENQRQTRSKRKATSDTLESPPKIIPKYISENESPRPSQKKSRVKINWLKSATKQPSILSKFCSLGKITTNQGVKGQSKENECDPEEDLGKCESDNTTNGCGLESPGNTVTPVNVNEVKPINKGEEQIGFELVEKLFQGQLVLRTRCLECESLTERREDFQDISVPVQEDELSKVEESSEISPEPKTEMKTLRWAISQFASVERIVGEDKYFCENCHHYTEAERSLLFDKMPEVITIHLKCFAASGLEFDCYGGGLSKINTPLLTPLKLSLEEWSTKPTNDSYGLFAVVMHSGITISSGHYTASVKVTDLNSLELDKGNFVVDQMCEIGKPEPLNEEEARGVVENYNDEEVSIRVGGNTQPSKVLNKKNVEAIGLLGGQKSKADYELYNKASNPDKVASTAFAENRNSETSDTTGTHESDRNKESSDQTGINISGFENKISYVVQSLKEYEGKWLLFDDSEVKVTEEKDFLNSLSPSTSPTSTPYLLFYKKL
Procedure, shortened: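 Enzyme-free wells gave the negative control, while test wells held 1nM USP1/UAF1 preincubated with compound for 15 min at room temperature. Ub-Rho at 150nM final started the reaction, and fluorescence at 480/540 nm was recorded kinetically.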

[9] = qHTS for Inhibitors of ATXN expression: Validation (AID 588378); also: nearly all actives have a fitted effect of over 75% in size; also: potency is read from the fitted curve at half-maximal effect
Procedure, shortened: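 After a 2 h attachment and 24 h compound incubation, HEK293-ATXN2-FFLuc wells are read for fluorescence at 405 nm excitation/525 nm emission as a viability measure, then for Bright-Glo luminescence reflecting ATXN2 expression.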

[10] = qHTS for Inhibitors of ATXN expression: Validation of Cytotoxic Assay (AID 588349)
Procedure, shortened: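 Cytotoxicity counter-screen: HEK293 cells exposed to compound titrations, 72 hr, 37 degrees C. Read-out is intracellular ATP (CellTiter Glo luminescence) as a viability measure.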

[11] = molecular target: DNA dC->dU-editing enzyme APOBEC-3G (Homo sapiens) (UniProt Q9HC16); test: qHTS for inhibitors of Vif-A3G interactions: Validation (AID 588379)
Sequence of DNA dC->dU-editing enzyme APOBEC-3G (Homo sapiens) (Q9HC16 whole entry, looked up): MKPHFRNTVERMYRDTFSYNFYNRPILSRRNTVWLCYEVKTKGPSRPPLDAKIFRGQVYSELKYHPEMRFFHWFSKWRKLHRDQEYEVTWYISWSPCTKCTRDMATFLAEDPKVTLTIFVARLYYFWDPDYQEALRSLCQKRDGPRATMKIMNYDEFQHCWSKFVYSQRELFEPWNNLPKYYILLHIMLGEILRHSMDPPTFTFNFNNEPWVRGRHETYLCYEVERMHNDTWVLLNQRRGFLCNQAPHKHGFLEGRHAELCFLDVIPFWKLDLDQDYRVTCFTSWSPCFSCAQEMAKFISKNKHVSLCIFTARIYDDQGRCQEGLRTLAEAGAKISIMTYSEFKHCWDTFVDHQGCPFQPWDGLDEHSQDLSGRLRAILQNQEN
Procedure, shortened: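 Yellow fluorescence (Ex 488, Em 500-530) of Vif-coexpressing HeLa A3G-eYFP cells, scanned by Acumen cytometer, reports blocked A3G degradation. Cells plated at 700/well overnight at 37 deg C before compound addition, then a further overnight compound incubation at 37 deg C.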

[12] = molecular target: Estrogen receptor (Homo sapiens) (UniProt P03372); test: qHTS assay for small molecule agonists of estrogen receptor alpha signaling (AID 588514; calls by dose curve; also: nearly all actives have a fitted effect of over 70% in size)
Sequence of Estrogen receptor (Homo sapiens) (P03372 whole entry, looked up): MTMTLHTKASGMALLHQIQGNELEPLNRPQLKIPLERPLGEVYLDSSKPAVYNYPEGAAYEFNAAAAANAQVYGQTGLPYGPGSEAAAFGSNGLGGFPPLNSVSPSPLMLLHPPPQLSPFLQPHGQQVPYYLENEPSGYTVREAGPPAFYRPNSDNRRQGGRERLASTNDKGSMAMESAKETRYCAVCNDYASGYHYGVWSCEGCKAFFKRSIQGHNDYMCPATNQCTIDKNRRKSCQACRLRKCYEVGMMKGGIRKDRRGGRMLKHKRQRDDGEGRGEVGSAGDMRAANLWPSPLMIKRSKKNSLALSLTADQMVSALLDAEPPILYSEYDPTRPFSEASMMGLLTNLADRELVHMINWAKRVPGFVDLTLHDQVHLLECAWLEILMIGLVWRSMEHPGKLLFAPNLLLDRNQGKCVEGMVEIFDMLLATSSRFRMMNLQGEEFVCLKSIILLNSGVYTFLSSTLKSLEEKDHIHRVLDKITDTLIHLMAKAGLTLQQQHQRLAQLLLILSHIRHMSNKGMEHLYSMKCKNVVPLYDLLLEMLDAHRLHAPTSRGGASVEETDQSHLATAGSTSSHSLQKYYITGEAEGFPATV
Procedure, shortened: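 Read-out: CCF4 fluorescence from a beta-lactamase reporter in ER-alpha-UAS-bla HEK 293 cells after 18 hrs of compound exposure at 37 C. Normalized to 20 nM 17-beta-estradiol (100%) and DMSO (0%).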

[13] = molecular target: Androgen receptor (Homo sapiens) (UniProt P10275); test: qHTS assay for small molecule agonists of androgen receptor signaling (AID 588515; active = well fitted curve in the direction sought with a large enough effect in the signal ratio, with a control signal flat; the % refers to the signal ratio); details: AR-UAS-bla HEK293, beta-lactamase ratio, agonist 16 h; stronger effect = higher value
Sequence of Androgen receptor (Homo sapiens) (P10275 whole entry, looked up): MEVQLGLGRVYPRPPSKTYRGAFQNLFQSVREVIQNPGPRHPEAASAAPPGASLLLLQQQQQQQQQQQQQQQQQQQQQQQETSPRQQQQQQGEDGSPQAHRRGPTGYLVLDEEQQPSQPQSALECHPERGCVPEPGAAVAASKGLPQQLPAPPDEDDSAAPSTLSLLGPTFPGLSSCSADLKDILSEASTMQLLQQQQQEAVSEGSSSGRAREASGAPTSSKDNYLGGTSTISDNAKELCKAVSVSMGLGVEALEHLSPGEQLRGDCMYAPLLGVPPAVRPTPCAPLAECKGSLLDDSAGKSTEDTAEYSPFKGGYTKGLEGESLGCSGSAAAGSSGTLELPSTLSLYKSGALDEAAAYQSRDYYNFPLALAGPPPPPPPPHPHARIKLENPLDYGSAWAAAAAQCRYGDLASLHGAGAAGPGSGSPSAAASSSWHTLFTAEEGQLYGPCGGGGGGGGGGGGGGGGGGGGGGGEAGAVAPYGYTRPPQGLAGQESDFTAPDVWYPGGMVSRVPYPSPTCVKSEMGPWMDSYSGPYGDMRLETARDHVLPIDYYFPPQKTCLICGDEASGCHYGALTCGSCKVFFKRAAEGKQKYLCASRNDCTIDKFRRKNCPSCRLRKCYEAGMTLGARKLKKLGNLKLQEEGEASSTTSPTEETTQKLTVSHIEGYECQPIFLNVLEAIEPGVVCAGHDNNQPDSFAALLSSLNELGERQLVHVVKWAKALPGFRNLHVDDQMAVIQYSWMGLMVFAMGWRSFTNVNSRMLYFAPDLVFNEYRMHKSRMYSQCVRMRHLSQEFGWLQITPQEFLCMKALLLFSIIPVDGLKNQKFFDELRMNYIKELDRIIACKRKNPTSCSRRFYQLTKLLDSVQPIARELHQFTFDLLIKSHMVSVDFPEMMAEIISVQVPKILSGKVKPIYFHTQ
Procedure, shortened: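 Stimulation of an AR-responsive β-lactamase reporter in GripTite HEK293 cells was measured after 16 h compound exposure at 37 °C, via CCF4 fluorescence after 2 h RT. EC50 from Hill fits, normalized to R1881 at 30 nM.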

[14] = molecular target: Androgen receptor (Homo sapiens) (UniProt P10275); test: qHTS assay for small molecule antagonists of androgen receptor signaling (AID 588516; active = well fitted curve in the direction sought with a large enough effect in the signal ratio, with a control signal flat, not every such curve was filed as active; the % refers to the signal ratio)
Procedure, shortened: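 Compounds tested in titration against 10 nM R1881 in AR-responsive bla reporter HEK 293 cells; CCF4 fluorescence (460/530 nm) after 16 h exposure gave IC50 and efficacy.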

[15] = molecular target: Glucocorticoid receptor (Homo sapiens) (UniProt P04150); test: qHTS assay for small molecule antagonists of glucocorticoid receptor signaling (AID 588533; active = well fitted inhibition curve with a large enough effect in the signal ratio, with a control signal flat, not every such curve was filed as active; the % refers to the signal ratio;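 also: cells stimulated with 2 nM dexamethasone as agonist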)
Sequence of Glucocorticoid receptor (Homo sapiens) (P04150 whole entry, looked up): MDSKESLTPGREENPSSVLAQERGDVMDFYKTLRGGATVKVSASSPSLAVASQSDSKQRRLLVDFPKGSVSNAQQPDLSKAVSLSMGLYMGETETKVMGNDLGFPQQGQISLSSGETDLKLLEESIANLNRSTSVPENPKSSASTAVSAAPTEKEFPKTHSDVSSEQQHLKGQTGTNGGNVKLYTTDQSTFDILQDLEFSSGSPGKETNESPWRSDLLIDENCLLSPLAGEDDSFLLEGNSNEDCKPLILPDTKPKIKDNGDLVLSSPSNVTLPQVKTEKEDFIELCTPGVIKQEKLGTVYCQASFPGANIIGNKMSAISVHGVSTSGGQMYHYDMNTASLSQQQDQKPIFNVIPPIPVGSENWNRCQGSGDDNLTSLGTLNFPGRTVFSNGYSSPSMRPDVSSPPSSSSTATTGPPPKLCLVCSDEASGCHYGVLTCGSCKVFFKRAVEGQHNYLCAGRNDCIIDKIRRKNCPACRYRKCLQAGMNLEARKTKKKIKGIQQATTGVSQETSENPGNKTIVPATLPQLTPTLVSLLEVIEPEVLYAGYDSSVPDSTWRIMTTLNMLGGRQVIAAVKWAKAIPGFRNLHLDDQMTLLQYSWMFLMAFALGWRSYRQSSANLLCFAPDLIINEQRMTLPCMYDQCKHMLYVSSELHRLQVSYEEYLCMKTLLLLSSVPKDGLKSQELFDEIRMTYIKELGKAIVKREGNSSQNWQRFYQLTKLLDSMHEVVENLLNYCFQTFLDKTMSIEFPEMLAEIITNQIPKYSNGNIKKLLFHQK
Procedure, shortened: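 Antagonist-mode qHTS: compound titrations added to GRE-bla HeLa cells, then dexamethasone 2 nM final; 18 h, 37 C. CCF4 FRET fluorescence normalized to dexamethasone and DMSO; IC50 from Hill fit.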

| Structure (SMILES) | Potency [1] | viability change [1] | outcome [2] | Potency [3] | Potency [4] | Potency [5] | Potency [6] | Potency [7] | Potency [8] | Potency [9] | Potency [10] | Potency [11] | Potency [12] | activation [13] | outcome [14] | Potency [15] |
| --- | --- | --- | --- | --- | --- | --- | --- | --- | --- | --- | --- | --- | --- | --- | --- | --- |
| Cc1cccc(C)c1OCC(N)C(C)C (stereo unspecified) | inactive | 4.6% | inactive | inactive | inactive | inactive | inactive | inactive | inactive | inactive | – | – | – | – | – | – |
| NCC(O)c1ccc(O)c(O)c1 (stereo unspecified) | inactive | 3.36% | inactive | inactive | inactive | inactive | 4.78 µM (active) | inactive | inactive | inactive | – | – | – | – | – | – |
| N#Cc1cc2nc(O)c(O)nc2cc1[N+](=O)[O-] | inactive | -8.54% | inactive | inactive | inactive | inactive | inactive | inactive | inactive | inactive | inactive | inactive | – | – | – | – |
| NOCC(=O)O | inactive | 18.2% | inactive | inactive | inactive | inactive | inactive | inactive | inactive | inactive | inactive | – | – | – | – | – |
| NC(=O)CNCCC(c1ccccc1)c1ccccc1 | inactive | 12.7% | inactive | inactive | inactive | inactive | inactive | inactive | inactive | inactive | inactive | – | – | – | – | – |
| CN(C)C(=O)/N=N/C(=O)N(C)C | inactive | 1.53% | inactive | inactive | inactive | inactive | inactive | inactive | inactive | inactive | inactive | – | – | – | – | – |
| CCCCCCCCCCCCCCSCC(=O)O | inactive | 0.626% | inactive | inactive | inactive | 23.9 µM (active) | inactive | inactive | 25.1 µM (active) | inactive | inactive | – | inactive | -2.58% (inactive) | inactive | inactive |
| COCc1nc2c([nH]1)c(=O)n(C)c(=O)n2CC(C)C | inactive | 1.53% | inactive | inactive | inactive | inactive | inactive | – | inactive | inactive | – | inactive | – | – | – | – |
| COc1cc(CNC(=O)CCCCCCC(C)C)ccc1O | inactive | -9.77% | inactive | inactive | inactive | inactive | inactive | inactive | – | inactive | inactive | inactive | – | – | – | – |
| O=C(OCCN1CCOCC1)C1(c2ccccc2)CCCCC1 | inactive | -0.582% | inactive | inactive | inactive | inactive | – | inactive | inactive | inactive | inactive | inactive | – | – | – | – |
| CN1CCCC1CCOC(C)(c1ccccc1)c1ccc(Cl)cc1 (stereo unspecified) | inactive | -0.239% | inactive | inactive | inactive | inactive | – | inactive | inactive | 12.6 µM (active) | – | – | – | – | – | – |
| OCC1NCC(O)C(O)C1O (stereo unspecified) | inactive | -2.29% | inactive | inactive | inactive | inactive | – | inactive | inactive | inactive | inactive | – | – | – | – | – |
| CN1C2CCC1CC(OC(c1ccccc1)c1ccccc1)C2 (stereo unspecified) | inactive | -14.9% | inactive | inactive | inactive | – | inactive | inactive | inactive | – | inactive | – | – | – | – | – |
| CN[C@H](CC(=O)O)C(=O)O | inactive | -4.15% | inactive | inactive | inactive | inactive | – | inactive | inactive | inactive | inactive | inactive | – | – | – | – |
| Cn1cc(C(=O)OCC2CCN(CCNS(C)(=O)=O)CC2)c2ccccc21 | inactive | -0.747% | inactive | inactive | inactive | inactive | inactive | inactive | – | – | inactive | inactive | – | – | – | – |
| N[C@@H](CCCC(=O)O)C(=O)O | inactive | 7.86% | inactive | inactive | inactive | inactive | inactive | – | inactive | inactive | inactive | – | – | – | – | – |
| NCCS(=O)O | inactive | 6.69% | inactive | inactive | inactive | inactive | inactive | – | inactive | inactive | – | inactive | – | – | – | – |
| CCCn1c(=O)c2c(ncn2C)n(CCC)c1=O | inactive | 3.43% | inactive | inactive | inactive | inactive | inactive | – | inactive | inactive | inactive | – | – | – | – | – |
| c1ccc2c(c1)CC(N1CCN(c3cccc4c3OCCO4)CC1)C2 | inactive | 3.52% | inactive | inactive | inactive | inactive | – | inactive | inactive | inactive | inactive | – | – | – | – | – |
| O=c1onc2n1-c1cc(Br)ccc1OC2 | inactive | -3.61% | inactive | inactive | inactive | inactive | – | inactive | – | inactive | inactive | – | – | – | – | – |
| O=C(c1ccc2c(c1)OCCO2)N1CCCCC1 | inactive | 1.66% | inactive | inactive | inactive | inactive | inactive | – | inactive | – | inactive | – | – | – | – | – |
| C=CC[C@H](N)C(=O)O | inactive | -2.69% | inactive | inactive | inactive | inactive | – | inactive | – | inactive | inactive | – | – | – | – | – |
| CC(=O)N[C@@H](Cc1c[nH]c2ccccc12)C(=O)OCc1cc(C(F)(F)F)cc(C(F)(F)F)c1 | inactive | 0.548% | inactive | inactive | inactive | inactive | inactive | – | 20 µM (active) | inactive | inactive | inactive | – | – | – | – |
| COc1ccc2c(c1)CCC1C2CC[C@@]2(C)C1CC[C@@H]2NCCCCCCN1C(=O)C=CC1=O (stereo partly specified) | inactive | -5.2% | inactive | inactive | inactive | inactive | inactive | inactive | – | – | inactive | – | – | – | – | – |
| CCCC[C@@]1(C2CCCC2)Cc2cc(OCC(=O)O)c(Cl)c(Cl)c2C1=O | inactive | -6.32% | inactive | inactive | inactive | inactive | inactive | – | – | – | inactive | – | – | – | – | – |
